# Measurements taken from PubChem BioAssay (EPA / NIEHS).
# Inconclusive results are not listed. Calls of active or inactive are those of the source. The calls were made as follows: active = hit-call score of the fitted dose curve at least 0.9, where 1 is the maximum; inconclusive = response in the unintended direction; inactive = score below 0.9.
# Experiment: Tanguay_ZF_120hpf_AXIS_legacy: (Legacy) Oregon State University Tanguay Lab 120 Hour Post-fertilization zebrafish Assay for Body Axis Malformation (AID 2283635);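 as to AC50: potency for an increased fraction of larvae scored with body axis malformation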
# Protocol: Tanguay_ZF_120hpf_legacy is a whole embryo, multiplexed endpoint assay using zebrafish larvae exposed for 120 hours post fertilization on a 96-well plate.Tanguay_ZF_120hpf_AXIS_legacy is one of one assay component(s) measured or calculated from the Tanguay_ZF_120hpf_legacy assay. It is designed to make measurements of zebrafish development as detected with brightfield microscopy of developing zebrafish embryos.Data from the assay component Tanguay_ZF_120hpf_AXIS_legacy was analyzed into 1 assay endpoints. This assay endpoint, Tanguay_ZF_120hpf_AXIS_legacy, was analyzed in the positive analysis fitting direction relative to DMSO as the negative control and baseline of activity. Using a type of morphology reporter, gain-of-signal activity can be used to understand changes in developmentals as they relate to the whole embryo. To generalize the intended target to other relatable targets, this assay endpoint is annotated to the zebrafish development intended target family, where the subfamily is body axis morphogenesis.
# Zebrafish husbandry: Tropical 5D wild-type adult zebrafish were housed in at an approximate density of 1000 per 100 gallon tank at the Sinnhuber Aquatic Research Laboratory, Oregon State University, Corvallis, OR. Each tank was kept at standard laboratory conditions of 28C on a 14-h light/10-h dark photoperiod in fish water consisting of reverse osmosis water supplemented with a commercially available salt (Instant Ocean). Spawning funnels were placed into the tanks the night prior, and embryos were collected and staged. To increase bioavailability, the chorion was enzymatically removed using pronase (63.6mg/ml, >/= 3.5U/mg, Sigma-Aldrich: P5147) at 4 hours post fertilization (hpf) using a custom automated dechorionator.Chemical exposures: Six hpf dechorionated embryos were placed 1 embryo per well in a 96-well plate prefilled with 90 ul of EM using automated embryo placement systems (AEPS). Ten microliters of each row of dilution plate 2 was added to 2 exposure plates. The final DMSO concentration used was 0.64% (vol/vol). Thirty-two embryos were also exposed to 5uM trimethyltin chloride (positive control). Plates were sealed to prevent evaporation and foil covered to reduce light exposure and kept in a 28C incubator. Embryos were statically exposed until 120 hpf. At 24 hpf, embryos were assessed for photomotor response using a custom photomotor response analysis tool (PRAT) and for developmental toxicity endpoints (MO24: mortality at 24 hpf, DP: developmental progression, SM: spontaneous movement, and NC: notochord distortion). At 120 hpf, locomotor activity was measured using Viewpoint Zebralab and assessed for 18 endpoints. Zebrafish acquisition and analysis program (ZAAP), a custom program designed to inventory, acquire, and manage zebrafish data, was used to collect developmental endpoints as either present or absent (i.e., binary responses were recorded). If mortality occurred for an embryo (at either 24 or 120 hpf), the non-mortality endpoints were not measured.
Structure (SMILES),outcome,AC50
CCc1nn(C)c(C(=O)NCc2ccc(C(C)(C)C)cc2)c1Cl,inactive,–
CC1=C(C(=O)Nc2ccccc2)SCCO1,inactive,–
CCOP(=S)(OCC)SCn1c(=O)oc2cc(Cl)ccc21,inactive,–
CCOC(=O)C(Cl)Cc1cc(-n2nc(C)n(C(F)F)c2=O)c(F)cc1Cl (stereo not given),–,4.23 µM (active)
CCNc1nc(Cl)nc(NC(C)C)n1,inactive,–
OC(c1ccc(Cl)cc1)(c1cncnc1)c1ccccc1Cl (stereo not given),inactive,–
COC(=O)N(OC)c1ccccc1COc1ccn(-c2ccc(Cl)cc2)n1,inactive,–
CNC(=S)S,inactive,–
CCON=C(CC)C1=C(O)CC(c2c(C)cc(C)cc2C)CC1=O (stereo not given),inactive,–
COc1cnc(OC)n2nc(NS(=O)(=O)c3c(OCC(F)F)cccc3C(F)(F)F)nc12,inactive,–
CC(C)Oc1cc(-n2nc(C(C)(C)C)oc2=O)c(Cl)cc1Cl,inactive,–
CS/C(C)=N/OC(=O)N(C)SN(C)C(=O)O/N=C(\C)SC,–,24.4 µM (active)
CCNc1nc(Cl)nc(NCC)n1,inactive,–
COc1nc(NC(C)C)nc(NC(C)C)n1,inactive,–
Cc1c(F)c(F)c(COC(=O)C2C(/C=C(\Cl)C(F)(F)F)C2(C)C)c(F)c1F (stereo not given),–,3.4 µM (active)
CCCCC(CC)COC(=O)c1ccccc1C(=O)OCC(CC)CCCC (stereo not given),inactive,–
COC(=O)c1ccccc1C(=O)OC,inactive,–
C=CC1(C)OC(=O)N(c2cc(Cl)cc(Cl)c2)C1=O (stereo not given),inactive,–
COC(=O)C(C)Oc1ccc(Oc2ccc(Cl)cc2Cl)cc1 (stereo not given),inactive,–
O=C(O)c1nc(Cl)ccc1Cl,inactive,–

Structure (SMILES),outcome,AC50
CO/C=C(/C(=O)OC)c1ccccc1Oc1cc(Oc2ccccc2C#N)ncn1,inactive,–
O=C(Nc1ccccc1)Nc1ccnc(Cl)c1,inactive,–
N#Cc1nn(-c2c(Cl)cc(C(F)(F)F)cc2Cl)c(N)c1S(=O)C(F)(F)F (stereo not given),–,4.62 µM (active)
CN(C)C(=S)SSC(=S)N(C)C,inactive,–
CC(Oc1ccc(Cl)cc1Cl)C(=O)O (stereo not given),inactive,–
C=CCC1=C(C)C(OC(=O)C2C(C=C(C)C)C2(C)C)CC1=O (stereo not given),inactive,–
N#CC(CCc1ccc(Cl)cc1)(Cn1cncn1)c1ccccc1 (stereo not given),inactive,–
O=C(O)COc1nc(Cl)c(Cl)cc1Cl,inactive,–
CCCCOC(=O)c1ccccc1C(=O)OCCCC,inactive,–
CC(C)(C)c1ccc(CSc2cnn(C(C)(C)C)c(=O)c2Cl)cc1,inactive,–
COc1ccc(C(c2ccc(OC)cc2)C(Cl)(Cl)Cl)cc1,inactive,–
COP(=S)(OC)Oc1nc(Cl)c(Cl)cc1Cl,inactive,–
Cc1ccc(-c2c(Cl)nc(C#N)n2S(=O)(=O)N(C)C)cc1,inactive,–
CON(C)C(=O)Nc1ccc(Cl)c(Cl)c1,inactive,–
CCCN(CCC)c1c([N+](=O)[O-])cc(S(N)(=O)=O)cc1[N+](=O)[O-],inactive,–
CCOc1cc(Oc2ccc(C(F)(F)F)cc2Cl)ccc1[N+](=O)[O-],inactive,–
CCCCNC(=O)n1c(NC(=O)OC)nc2ccccc21,inactive,–
Fc1ccc(Oc2ccnc3cc(Cl)cc(Cl)c23)cc1,inactive,–
C#CCOS(=O)OC1CCCCC1Oc1ccc(C(C)(C)C)cc1 (stereo not given),inactive,–
CCCC1COC(Cn2cncn2)(c2ccc(Cl)cc2Cl)O1 (stereo not given),inactive,–
